# FBPA Giardia inh = Giardia lamblia aldolase inhibition. hit rate 0.71% among 290,000. A8B2U2. Potency, µM (top dose mostly 59.6 µM), for inactives: top-dose activity, negative = inhibition, most hits filed as inhibitors. purified Giardia FBPA; also: potency is read from the fitted curve at half-maximal effect; % is scaled to controls: 0 for no effect and ±100 for the full control effect; nearly all actives have a fitted effect of over 55% in size
#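 40 nM FBPA preincubated 10 min at RT with compound (up to 57.5 uM final), then substrate plus GAPDH/TPI/NAD/arsenate coupling and diaphorase/resazurin added. Fluorescence read after 20 min at RT, 525/598 nm.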
# LmPK inhibitor = inhibitors of Leishmania mexicana pyruvate kinase | Q27686 | purified LmPK, Kinase-Glo ATP luminescence, 1 h | Potency, µM (top dose mostly 57.5 µM), for inactives: at the highest dose activity change, negative = inhibition, most hits filed as inhibitors | hit rate 0.37% among 290,000 | AID 1721; also: potency is read from the fitted curve at half-maximal effect; % is scaled to controls: 0 for no effect and ±100 for the full control effect
# Target sequence (Q27686 whole entry, looked up): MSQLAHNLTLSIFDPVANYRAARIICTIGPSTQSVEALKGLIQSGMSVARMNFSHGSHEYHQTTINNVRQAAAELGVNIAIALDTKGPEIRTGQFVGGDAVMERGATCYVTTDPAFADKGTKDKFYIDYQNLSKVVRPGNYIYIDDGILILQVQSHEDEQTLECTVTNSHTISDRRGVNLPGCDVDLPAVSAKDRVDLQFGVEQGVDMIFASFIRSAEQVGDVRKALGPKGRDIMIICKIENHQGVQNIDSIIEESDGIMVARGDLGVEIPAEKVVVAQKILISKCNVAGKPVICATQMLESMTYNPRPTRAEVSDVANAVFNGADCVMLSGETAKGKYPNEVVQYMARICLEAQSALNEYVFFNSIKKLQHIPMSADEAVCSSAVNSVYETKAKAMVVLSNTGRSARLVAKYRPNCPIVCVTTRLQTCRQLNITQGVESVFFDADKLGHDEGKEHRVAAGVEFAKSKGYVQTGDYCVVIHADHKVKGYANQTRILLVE
#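 Kinase-Glo luminescence read after 1 h RT reaction of 0.1 nM LmPK with 0.5 mM PEP and 0.1 mM ADP. Activity scaled between uninhibited and enzyme-free controls.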
# Cycloheximide cs = counter-screen for Shiga toxin inhibitors: cycloheximide protein synthesis inhibition; hit rate 12% among 300,000; max response, %; cell reporter, cycloheximide protein synthesis inhibition counterscreen; in the data active = max response mostly above about 13%, no sharp cut-off; inactive = mostly below about 14%; also: read at 38.3 µM for the half of the compounds with a filed dose; 0% is about no effect
# RE007 growth inh = less growth of the S. pombe RE007 Vpr strain | hit rate 0.21% among 360,000 | S. pombe RE007 Vpr strain, BacTiter-Glo ATP luminescence, 24 h | Potency, µM (top dose mostly 92.2 µM), for inactives: at the top dose activity change, negative = less growth, actives largely listed as inhibitors; active = well fitted falling curve with a large enough effect; inconclusive = small, poorly fitted or top-dose-only effect; inactive = no such curve, though single readings can be large or run the other way; also: potency is read from the fitted curve at half-maximal effect; % is scaled to controls: 0 for no effect and ±100 for the full control effect; nearly all actives have a fitted effect of over 50% in size
#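 Fission yeast strain RE007, carrying one chromosomally integrated HIV-1 vpr copy, was seeded at OD 0.01 in PMG+AL medium with 23 nL pinned compound. After 24 h at 30 °C and 99% humidity, viability was read by BacTiter-Glo luminescence.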
# TbPYK inhibitor = inhibitors of Trypanosoma brucei pyruvate kinase | TbPYK enzyme, Kinase-Glo Plus ATP luminescence, 45 min | Potency, µM (highest dose often 76.8 µM), for inactives: at the top dose activity, negative = inhibition, actives largely listed as inhibitors | hit rate 0.12% among 410,000; also: potency is read from the fitted curve at half-maximal effect; % is scaled to controls: 0 for no effect and ±100 for the full control effect; nearly all actives have a fitted effect of over 50% in size
#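 Quantitative HTS: titrated library compounds versus trypanosomal pyruvate kinase in TEA buffer (pH 7.2) containing KCl, MgCl2, BSA and Tween-20. Reactions were initiated with ADP, 130 uM final. Kinase-Glo Plus luminescence was read after 45 min at RT.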
# Shiga inhibitor = Shiga toxin inhibition; hit rate 9.2% among 290,000; Vero cells, Shiga toxin protein synthesis inhibition reporter; inhibition, % at 38.7 µM; AID 2315; in the data active = inhibition mostly above about 28%, no sharp cut-off; inactive = mostly below about 43%; also: 0% is about no effect
# * hit, by the source's call; i = inactive; ? = inconclusive; · = not tested or not shown; [ ] = remark or other dose. Only a selection was taken, and hits are over-represented in it overall. Unless noted, calls follow the shape of the dose curve; as a rule, active = well fitted curve in the direction sought with a large enough effect; inconclusive = small, poorly fitted or top-dose-only effect, or another doubt; inactive = no such curve, though single readings can be large; an effect the other way counts as inactive or inconclusive.
SMILES,FBPA Giardia inh,LmPK inhibitor,Cycloheximide cs,RE007 growth inh,TbPYK inhibitor,Shiga inhibitor
CCOC(=O)C1Oc2ccccc2C(c2ccc(C)cc2)=C1C(=O)OC (configuration not stated),1%[89.2 µM],·,19*,-15%,1%,i
Fc1ccccc1Nc1nc2ccccc2n2nnnc12,-7%,5%,41*,-12%,-3%,53
CCOC(=O)/C=C(\C)Sc1cc(=O)oc2ccccc12,2%,1%,8,23%,0%,16
Cc1ccccc1-c1noc(-c2ccccc2C(=O)O)n1,14%,1%,15*,-6%,-5%,39
CC(=O)Nc1cccc(NC(=S)Nc2cccc3ccccc23)c1,·,-18%,44*,-11%,1%,84*
Cc1cccc(C(=O)NCCc2ccccc2)c1,-5%,1%,61*,1%,-5%,88*
Cc1cccn2cc(-c3ccc(S(=O)(=O)N4CCCCC4)cc3)nc12,5%,-6%,-2,-13%,1%,16
COC(=O)c1cn(-c2nc3ccccc3s2)nn1,·,·,·,-26%,-3%,·
Cc1cccc(NC(=S)NC(=O)C2CC2)c1,·,1%,45*,·,·,35*
N#Cc1c(NC(=O)C2CC(c3c(F)cccc3Cl)=NO2)sc2c1CCC2 (configuration not stated),5%,-3%,23*,-16%,2%,36*
COC(=O)NC(c1cccc(F)c1)[C@]1(C(C)=O)CCCC1=O (some centres not stated),-2%[12.9 µM],·,·,·,·,·
C=CCNc1nc(N)c(C(=O)Nc2cc(C)on2)s1,?,-25%,19*,-1%,-1%,38*
CC(C)NS(=O)(=O)c1ccc(NC(=O)Cc2ccsc2)cc1,6%,-8%,16,-11%,-1%,29
Cc1ccc(S(=O)(=O)N2C3CC(c4ccccc4)N(S(=O)(=O)c4ccccc4Cl)CC3C(=O)C[C@H]2c2ccccc2)cc1 (some centres not stated),·,·,·,-10%,·,·
COc1ccc(C(=O)N2C(=S)NC(=O)/C2=C\c2ccc(C)cc2)cc1,-6%,1%,22*,6%,-19%,21
O=c1ccc2ccc(OCc3nnc(-c4ccccc4Br)o3)cc2o1,7%,1%,18,22%,5%,43*
C=CCNc1nc(NCc2ccc(N(C)C)cc2)c2sc(-c3ccccc3)cc2n1,·,·,·,-16%,3%,·
Cc1cc(C(=O)CSc2nncn2C)c(C)n1-c1ccccc1,-25%,-14%,34*,-5%,-3%,59*
CC1CCCC(C)N1C(=O)CSc1nc2ccccc2c(=O)[nH]1 (configuration not stated),2%,3%,0,5%,-8%,17
CC(=O)N[C@@H]1C(O)OC(CO)C(O)C1O (some centres not stated),-1%,·,·,·,0%,·
O=C(OCC(=O)N1CCc2ccccc21)C1=COCCO1,-8%,-4%,37*,2%,-10%,56*
CC(C)c1cccc(C(C)C)c1OCCCCCN1CCOCC1,·,·,·,-5%,-3%,·
N/C(=N\OC(=O)CSc1ccccc1)c1ccncc1,·,1%,47*,3%,-1%,79*
CCCN1CCC(=O)N([C@H](CSc2ccc(C)cc2)c2ccccc2)CC1,-1%,7%,23*,-16%,1%,46*
O=C(NN1C(=O)C2C(c3ccccc3)C=CC(c3ccccc3)C2C1=O)c1cccc(Br)c1 (configuration not stated),12%,7%,-2,8%,-3%,18
SMILES,FBPA Giardia inh,LmPK inhibitor,Cycloheximide cs,RE007 growth inh,TbPYK inhibitor,Shiga inhibitor
CCOC(=O)Cn1cc(Cl)cc(C(=O)Nc2ccccc2)c1=O,6%,1%,-1,-19%,-3%,4
Cc1cc(C)n(C)c(=O)c1C#N,2%,-4%,7,-10%,2%,-16
Cc1cccn2cc(-c3c[nH]c4ccccc34)nc12,-18%,3%,41*,24%,3%,122*
COc1cccc(Cn2c(=O)c(-c3cn(C)c4ccccc34)nc3cnc(N4CCNCC4)nc32)c1,-7%,·,·,·,·,·
CCOC(=O)c1sc(N(Cc2ccccc2)C(=O)COC(=O)c2ccccc2O)nc1C,0%,-3%,19*,-14%,2%,32*
O=C(CC1SC(N2CCOCC2)=NC1=O)Nc1ccc(Cl)c(C(F)(F)F)c1 (configuration not stated),·,·,·,17%,3%,·
CN(C)C(=O)COC(=O)c1ccccc1OCC(=O)Nc1ccc(SC(F)F)cc1,-12%,7%,-1,-4%,-2%,2
O=C(CCC(=O)Nc1ccc(Br)cc1)N/N=C/c1ccccc1O,-3%,-7%,21*,5%,5%,12
COc1ccc(C(=O)CCc2ccccc2)c(O)c1,·,·,·,-6%,-4%,·
CCN(CC)C(=O)C1=C(C)N(Cc2ccc(C(C)(C)C)cc2)C(=O)C(CC(=O)NCCCCc2ccccc2)C1 (configuration not stated),·,·,·,-3%,7%,·
COc1cc(OC)c(OC)cc1CN1CCN(Cc2ccc(SC)cc2)CC1,?,-1%,6,-11%,-10%,10
Cc1cc(O)c(-c2ccnc3cc(-c4ccccc4)nn23)cc1Cl,·,·,·,·,0%,·
CCOC(=O)c1c(C)nc(-c2ccccc2)nc1NC(C)=O,-5%,4%,17,-22%,-4%,85
C/C(=N\NC(=O)c1cccnc1)c1ccc(OC2OCCOC2Oc2ccc(/C(C)=N/NC(=O)c3cccnc3)cc2)cc1 (configuration not stated),-5%,0%,16*,48%,-15%,54*
c1ccc2c(SCc3cn4ccccc4n3)nncc2c1,-17%,-8%,38*,-19%,0%,76
O=C(N/N=C/c1ccccn1)c1cc(-c2ccncc2)nc2ccccc12,-2%,-1%,-3,9%,2%,-4
Cc1ccc2nc(-c3ccc(Br)o3)oc(=O)c2c1,-1%,-4%,-2,-16%,1%,-3
CC1(c2nnnn2Cc2ccccc2)CCC(=O)N1c1ccc(N2CCOCC2)cc1 (configuration not stated),·,·,·,0%,0%,·
CSc1ccc(-c2nnn(CC(=O)NCc3ccccc3)n2)cc1,0%,3%,11*,8%,-3%,11
Fc1ccc(CNc2ncnc3c2cnn3-c2ccccc2)cc1,7%,9%,17,-11%,-6%,22
Cc1ccc2nc(-c3ccc(NC(=O)CSCC(=O)O)cc3)sc2c1,28%,5%,55*,3%,-4%,87*
CCCn1c(C)cc(C(=O)Cn2nnc3ccccc3c2=O)c1C,-2%,3%,35*,10%,4%,82*
CC1C/C(=N/Nc2nc3ccccc3[nH]2)CC(C)(C)C1 (configuration not stated),-1%,-1%,33*,-4%,-3%,69*
CCOC(=O)c1ccc(-c2cc(C)no2)[nH]1,-5%,4%,10,24%,0%,42*
COc1ccccc1CCNC(=O)NC1CCCCC1,2%,2%,18*,-14%,7%,35

# Screening data deposited in PubChem by National Center for Advancing Translational Sciences (NCATS).
